# Test results published in PubChem BioAssay.
# Calls of active or inactive are those of the source. Cut-off read from the data, not from the text of the source, unless noted: active = inhibition above about 80%; inactive = the rest.
# Columns and labels:
# [1] = viability loss with induced miR-34 in A549 – imaging, A549 dox-inducible miR-34, nuclei and caspase counts, primary screen (AID 1347080;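 active = compounds whose cell count with miR-34 switched on is under 0.7 times the count with it off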); details: A549 miR-34 inducible, Hoechst nuclei count, 48 h
# [2] = MELAS cybrid and Rieske KO viability enhancers – cell-based, MELAS cybrids, Rieske KO mouse fibroblasts, CellTiter-Glo, primary screen (AID 1508586;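 active = mean z-score across replicates of 1.96 or higher in either the MELAS or the Rieske mutant cell line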;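 note: z relative to plate mean and SD of compound and empty wells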); details: low glucose
# [3] = growth inhibition, single agent or in combination, cell-based, chromothripsis tumors, cisplatin or BGB combos (AID 1671449); details: LFS_MB_P medulloblastoma cells;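 note: cells exposed for 96 hours; 0% = vehicle DMSO and 100% = killing by high DMSO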
# [4] = growth inhibition, single agent and combos, cell-based, chromothripsis tumors, cisplatin or BGB combos (AID 1671450); details: HDN33 neuroblastoma cells, stronger effect = higher value;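 note: cells exposed to compound for four days; 0% = vehicle DMSO and 100% = cell killing by high DMSO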
# [5] = growth inhibition, single agents and combos, ICB984, cell-based, cisplatin or BGB combos, synergistic combos for chromothripsis tumors (AID 1671451; call rule not given here;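 note: cells exposed for 96 hours before readout; 0% = vehicle DMSO and 100% = killing by high DMSO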); details: ICB984 medulloblastoma cells, drug combinations, stronger effect = higher value
# [6] = growth inhibition, single agents and combos, LFS_MB_1R, cell-based, cisplatin or BGB combos, synergistic combos for chromothripsis tumors (AID 1671452); details: LFS_MB_1R medulloblastoma cells, stronger effect = higher value;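 note: cells exposed for 96 hours before readout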
# [7] = growth inhibition, single agents and combos, HTB85, cell-based, BGB or cisplatin IC20 combos, synergistic combos for chromothripsis tumors (AID 1671453); details: HTB85 osteosarcoma cells, drug combinations, stronger effect = higher value;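 note: cells exposed for 96 hours before readout; 0% = vehicle DMSO and 100% = high DMSO killing control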
# [8] = growth inhibition, single agents and combos, CRL2098, cell-based, BGB or cisplatin IC20 combos, synergistic combos for chromothripsis tumors (AID 1671454); details: CRL2098 osteosarcoma cells, drug combinations, stronger effect = higher value;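 note: cells exposed for 96 h before readout; 0% = vehicle DMSO and 100% = killing by high DMSO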
# [9] = growth inhibition, single agents and combos, HD-MB03, cell-based, BGB or cisplatin IC20 combos, synergistic combos for chromothripsis tumors (AID 1671455; in the data active = inhibition above about 83%;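 note: 0% = vehicle DMSO and 100% = high DMSO as cytotoxic control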); details: HD-MB03 medulloblastoma cells, stronger effect = higher value
# [10] = growth inhibition, single agents and combos, UWB1.289, cell-based, BGB or cisplatin combos, synergistic combos for chromothripsis tumors (AID 1671456); details: UWB1.289 ovarian carcinoma cells, stronger effect = higher value;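 note: cells exposed to compound for four days; 0% = vehicle DMSO and 100% = killing by high DMSO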
# [11] = growth inhibition, single agents and combos, LFS_MB_2R, cell-based, cisplatin combos, synergistic combos for chromothripsis tumors (AID 1671457); details: LFS_MB_2R medulloblastoma cells, stronger effect = higher value;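 note: cells exposed to compound for four days before readout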
# [12] = growth inhibition, MDA-MB-436, cell-based, BGB or cisplatin combos, synergistic combos for chromothripsis tumors (AID 1671458; call rule not given here;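 note: cells exposed for 96 hours; 0% = vehicle DMSO and 100% = killing by high DMSO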); details: MDA-MB-436 breast carcinoma growth inhibition, drug combinations, stronger effect = higher value
# [13] = UWB1.289_BRCA1 ovarian cancer growth, cell-based, BGB or cisplatin combinations (AID 1671459); details: UWB1.289 BRCA1 ovarian carcinoma, drug combinations, stronger effect = higher value
# [14] = drug combination toxicity in non-malignant astrocytes – cell-based, BGB or cisplatin IC20 combos, cytotoxicity control for chromothriptic childhood tumor combination screen (AID 1671460); details: Human astrocytes, viability inhibition, drug combinations, at 0.5 µM, stronger effect = higher value;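 note: cells exposed to compounds for 96 hours before viability readout; 0% = vehicle and 100% = killing control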
# [15] = BT084 cell growth, single and combined drugs, ICGC_MB145, cisplatin and BGB IC40 combos (AID 1671461); details: BT084 medulloblastoma cells, drug combinations, stronger effect = higher value;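 note: cells exposed to drugs for 96 hours; 0% = vehicle DMSO and 100% = high DMSO full killing control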
# [16] = RCMB18 cell growth, single agent and combined, cisplatin and BGB IC40 combos (AID 1671462); details: RCMB18 medulloblastoma cells, stronger effect = higher value;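 note: cells exposed to compound for four days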
# [17] = CRL1545 cell growth, single agent and combined, cisplatin and BGB IC20 combos (AID 1671464); details: CRL1545 osteosarcoma cells, stronger effect = higher value;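 note: cells exposed to compound for 96 hours before readout; 0% = vehicle DMSO and 100% = high DMSO killing control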
# [18] = measured here: combination with BGB IC40, at 0.05 µM
# [19] = measured here: with BGB IC20 combination, at 0.5 µM
# [20] = measured here: with cisplatin IC20 combination, at 0.5 µM
# [21] = measured here: combination with cisplatin, at 0.5 µM
# [22] = measured here: combination with cisplatin, at 5 µM
smiles,measurement,setting,value
CC(C=CC(=O)NO)=CC(C)C(=O)c1ccc(N(C)C)cc1 (centres undefined),fold change,"[1]; stronger effect = lower value, cell number ratio, induced over uninduced",0.905 (inactive)
same,fold change,[1]; measured here: relative caspase fold change +Dox/-Dox,0.765
same,cell count,"[1]; measured here: total cells with miR-34 induction, stronger effect = lower value",830
same,cell count,[1]; measured here: total cells without miR-34 induction,918
same,z-score,"[2]; MELAS cybrid survival, CellTiter-Glo 48 h, stronger effect = higher value",-0.131 (inactive)
same,z-score,"[2]; Rieske KO mouse fibroblast survival, CellTiter-Glo 72 h",-2.46
same,inhibition,"[3]; at 0.5 µM, stronger effect = higher value",124% (active)
same,inhibition,"[3]; measured here: combination with BGB IC20, at 0.005 µM",-30%
same,inhibition,"[3]; measured here: combination with BGB IC40, at 0.005 µM",-20.9%
same,inhibition,[3]; [18],-37.3%
same,inhibition,"[3]; measured here: combination with cisplatin, at 0.5 µM, stronger effect = higher value",130%
same,inhibition,"[3]; measured here: combination with cisplatin, at 5 µM, stronger effect = higher value",120%
same,inhibition,"[4]; BGB combo, at 5 µM",99.8%
same,inhibition,[4]; at 0.5 µM,92.3% (active)
same,inhibition,"[4]; cisplatin combo, at 5 µM",99.9%
same,inhibition,[4]; [19],85.6%
same,inhibition,[4]; [20],98.3%
same,inhibition,"[4]; single agent, at 5 µM",99.9%
same,inhibition,"[5]; BGB IC20 combo, at 0.005 µM",83.1%
same,inhibition,"[5]; BGB IC40 combo, at 0.005 µM",90.3%
same,inhibition,"[5]; BGB IC40 combo, at 0.05 µM",97.7%
same,inhibition,[5]; at 0.5 µM,-36.8% (inactive)
same,inhibition,"[5]; cisplatin combo, at 0.05 µM",97.7%
same,inhibition,"[5]; cisplatin combo, at 0.5 µM",-29%
same,inhibition,"[5]; cisplatin combo, at 5 µM",-20.2%
same,inhibition,"[5]; measured here: 5 uM single agent, at 5 µM",-13.2%
same,inhibition,[6]; at 0.5 µM,87.3% (active)
same,inhibition,[6]; [18],4.15%
same,inhibition,[6]; [21],99.9%
same,inhibition,[6]; [22],98.9%
same,inhibition,[7]; at 0.5 µM,98.7% (active)
same,inhibition,"[7]; measured here: with BGB IC20, at 0.5 µM",97.4%
same,inhibition,"[7]; measured here: with BGB IC20, at 5 µM",99.9%
same,inhibition,"[7]; measured here: with cisplatin IC20, at 0.5 µM",99.9%
same,inhibition,"[7]; measured here: with cisplatin IC20, at 5 µM",100%
same,inhibition,"[7]; single agent, at 5 µM",99.9%
same,inhibition,[8]; at 0.5 µM,70.4% (inactive)
same,inhibition,"[8]; measured here: combination with BGB at IC20, at 0.5 µM",75.9%
same,inhibition,"[8]; measured here: combination with cisplatin at IC20, at 0.5 µM",61.3%
same,inhibition,[9]; at 0.5 µM,89% (active)
same,inhibition,"[9]; measured here: combo with BGB at IC20, at 0.5 µM",79.1%
same,inhibition,"[9]; measured here: combo with cisplatin at IC20, at 0.5 µM",99.7%
same,inhibition,[10]; at 0.5 µM,67.5% (inactive)
same,inhibition,"[10]; measured here: inhibition with BGB combination, at 0.05 µM",-6.23%
same,inhibition,"[10]; measured here: inhibition with cisplatin combination, at 0.05 µM",29.6%
same,inhibition,[11]; at 0.5 µM,78.3% (inactive)
same,inhibition,[11]; [21],92.3%
same,inhibition,[11]; [22],103%
same,inhibition,[12]; at 0.5 µM,53.4% (inactive)
same,inhibition,"[12]; measured here: BGB combination, at 0.5 µM",39%
same,inhibition,"[12]; measured here: BGB combination, at 5 µM",63.1%
same,inhibition,"[12]; measured here: cisplatin combination, at 0.5 µM",54.4%
same,inhibition,"[12]; measured here: cisplatin combination, at 5 µM",81.3%
same,inhibition,"[13]; BGB combination, concentration series, at 5 µM",116%
same,inhibition,[13]; at 0.5 µM,68.2% (inactive)
same,inhibition,"[13]; cisplatin combination, concentration series, at 5 µM",131%
same,inhibition,[14],97% (active)
same,inhibition,[14]; measured here: combo with BGB IC20,96.5%
same,inhibition,[14]; measured here: combo with cisplatin IC20,96%
same,inhibition,[15]; at 0.5 µM,86.5% (active)
same,inhibition,"[15]; cisplatin combination, at 0.5 µM",101%
same,inhibition,"[15]; cisplatin combination, at 5 µM",104%
same,inhibition,"[15]; measured here: BGB IC40 combination 0.05 uM, at 0.05 µM",36.8%
same,inhibition,"[15]; single agent, at 5 µM",106%
same,inhibition,[16]; at 0.5 µM,83.6% (active)
same,inhibition,"[16]; cisplatin combo, at 5 µM",98.1%
same,inhibition,"[16]; measured here: BGB IC40 combination, at 0.05 µM",13.5%
same,inhibition,[16]; [21],87.1%
same,inhibition,"[16]; single agent, at 5 µM",98.2%
same,inhibition,[17]; at 0.5 µM,88.1% (active)
same,inhibition,[17]; [19],86.4%
same,inhibition,[17]; [20],88.7%
same,inhibition,"[17]; single agent, at 0.05 µM",54.1%
same,inhibition,"[17]; single agent, at 5 µM",87.3%
